The source of these data is PubChem BioAssay AID434970 (Sanford-Burnham Center for Chemical Genomics, 2010).

SMILES strings stand for the structures. The whole screen tested about 11,000 compounds, of which about 310 (2.8%) were called active. Rule as the data show it: active = activity change below about -85%; inactive = the rest. Many of the other results were omitted from the sample, so actives are more common in it than they were.

The experiment relates to intestinal alkaline phosphatase [Mus musculus]. Kind of experiment: activators of mouse IAP, confirmation, biochemical, luminescence, single concentration (AID 434970). Particulars: purified mouse IAP, CDP-Star luminescence, 30 min, at 10 µM; activation factor: measured here: IAP activation factor, stronger effect = higher value; activity change, negative = activation: stronger effect = lower value.
With `Cc1ccc2c(Cl)c(C(=O)Nc3cc(C)on3)sc2c1`, the activation factor was 0.873 and the activity change, negative = activation was 12.6% (inactive).
With `O=C(Nc1cccc(Cl)c1)Nc1nc(-c2ccccc2)cs1`, the activation factor came out at 2.16 and the activity change, negative = activation is -116% (active).
Taken in the same sequence, the figures for `CCOP(=O)(OCC)C(NC(=O)Nc1ccc(C)c(Cl)c1)c1ccccc1` (stereo not drawn) were 2.59 and -159% (active).
As for `OC[C@@H]1[C@@H](c2ccccc2)C(c2cccc(Cl)c2)=NN1c1ccccc1`, the activation factor is 2.28 and the activity change, negative = activation is -128% (active).
Regarding `COc1ccc(NC(=O)Nc2ccc3c(c2)C(=O)N([C@H](C)CO)C[C@H](C)[C@@H](CN(C)S(=O)(=O)c2ccc(F)cc2)O3)cc1`, the activation factor stood at 2.01 and the activity change, negative = activation is -101% (active).
Regarding `O=C(Nc1cccc(F)c1)C1CC(=O)N(c2ccc(Cl)cc2)C1` (stereo not drawn), the activation factor turned out to be 1.07 and the activity change, negative = activation is -7.45% (inactive).
Consider `COC(=O)[C@@]1(C)[C@H]2C(=O)N(Cc3ccccc3)C(=O)[C@H]2[C@H]2CN=C(SC)N21`, for which the activation factor amounted to 1.09 and the activity change, negative = activation is -9.05% (inactive).
Turning to `CC(=O)Nc1cccc(NC(=O)Nc2ccc(C)c(Cl)c2)c1`, the activation factor came to 1.9 and the activity change, negative = activation is -89.6% (inactive).
On to `COc1ccc(C2/C=C\CN(S(=O)(=O)c3ccc(C)cc3)CC(=O)N2Cc2cccc(F)c2)cc1` (stereo not drawn), for which the activation factor is 1.08 and the activity change, negative = activation is -8% (inactive).
In the case of `COC(=O)[C@@]1(C)[C@H]2C(=O)N(C)C(=O)[C@H]2[C@H]2CN=C(SCc3ccc(Cl)cc3)N21`, the activation factor came out at 1.1 and the activity change, negative = activation was -9.6% (inactive).
On to `CC(C)N(C(=O)[C@H]1C[C@H](CC(=O)NC(C)(C)C)C(=O)N2CCc3c([nH]c4cc(-c5ccco5)ccc34)[C@]12C)C(C)C`, for which the activation factor is 1.09 and the activity change, negative = activation was -9% (inactive).
On to `COc1ccc(NC(=O)Nc2ccc3c(c2)C(=O)N([C@H](C)CO)C[C@H](C)[C@@H](CN(C)C(=O)Nc2ccc(OC)cc2)O3)cc1`, for which the activation factor was 1.6 and the activity change, negative = activation is -60% (inactive).
Regarding `S=C(NCCC(c1ccccc1)c1ccccc1)Nc1ccccc1Cl`, the activation factor is 1.84 and the activity change, negative = activation was -84.1% (inactive).
`CN(C)S(=O)(=O)n1cnc(-c2ccccc2)c1-c1ccccc1`: the activation factor was 1.06 and the activity change, negative = activation was -5.85% (inactive).
For `Cc1ccc(C(=O)Nc2nncs2)cc1S(=O)(=O)N1CCOCC1`, in that order: 0.927 and 7.35% (inactive).
For `COC(=O)c1ccc(N2CCN(C)CC2)c(NC(=O)c2cc3ccccc3o2)c1`, in that order: 1.03 and -3.1% (inactive).
Taken in the same sequence, the figures for `Cc1cc(NCCCn2ccnc2)n2c(nc3ccccc32)c1C#N` were 1.02 and -2.25% (inactive).
As for `O=C(NCCSCc1ccco1)Nc1cc(Cl)cc(Cl)c1`, the activation factor came out at 1.27 and the activity change, negative = activation is -27.2% (inactive).
Turning to `COc1ccc(N=NC2=C(O)CC(C)(C)CC2=O)c(OC)c1`, the activation factor stood at 0.743 and the activity change, negative = activation is 25.7% (inactive).
For `Cc1onc(-c2ccccc2)c1CNC(=O)Nc1ccc(C(F)(F)F)cc1`, the activation factor stood at 1.99 and the activity change, negative = activation is -99.1% (active).
For `CCOC(=O)C1(CC)NC(c2ccco2)C2C(=O)N(c3ccc(C)cc3)C(=O)C21` (stereo not drawn), the activation factor came out at 1.05 and the activity change, negative = activation is -4.65% (inactive).
Consider `CCOC(=O)C1=CNS(=O)(=O)NC1c1ccc(C)cc1` (stereo not drawn), for which the activation factor was 0.96 and the activity change, negative = activation is 4.05% (inactive).
As for `Cc1ccc(-c2csc(N)n2)s1`, the activation factor was 0.219 and the activity change, negative = activation is 78% (inactive).
For `Cc1cc2cc(CNC(=S)NCc3ccccc3)ccc2n1C`, in that order: 1.2 and -20% (inactive).
Consider `O=C(Cc1cccs1)Nc1nnc(CCc2ccccc2)s1`, for which the activation factor came out at 1.15 and the activity change, negative = activation was -14.7% (inactive).
For the molecule `CC(=O)c1ccc(NC(=O)Nc2ccc3c(c2)N(C)C(=O)CS3)cc1`, the activation factor was 1.28 and the activity change, negative = activation is -28.4% (inactive).
With `Cc1cccc(-n2nnc(C(=O)NC3CCCc4ccccc43)c2N)c1` (stereo not drawn), the activation factor came out at 1.01 and the activity change, negative = activation was -1.4% (inactive).
In the case of `C[C@H](CO)N1C[C@H](C)[C@@H](CN(C)S(=O)(=O)c2cccs2)Oc2ccc(NC(=O)Nc3ccccc3)cc2C1=O`, the activation factor is 2.52 and the activity change, negative = activation is -152% (active).
Consider `CCOC(=O)c1cnc(SCc2cccc(C)c2)nc1N`, for which the activation factor is 1.08 and the activity change, negative = activation is -7.85% (inactive).
For `Cc1cccc(OCCCSc2nc3ccccc3[nH]2)c1`, in that order: 1.13 and -12.6% (inactive).
Turning to `CCCc1c(NC(=O)Nc2ccc(F)cc2)cnn1-c1ccc(Cl)cc1`, the activation factor came to 2.42 and the activity change, negative = activation is -142% (active).
Take `C#CCOCCOCCOCCNc1nc(N2CCN(C(=O)CCCCCCCCCCNC(=O)[C@H]([C@@H](C)CC)n3cc(CCCCCN)nn3)CC2)nc(N2CCN(C(=O)CCCCCCCCCCNC(=O)[C@@H]([C@H](C)O)n3cc(C)nn3)CC2)n1`: the activation factor amounted to 4.1 and the activity change, negative = activation was -310% (active).
Turning to `COc1cccc(NC2=NC3(CCCCC3)N=C(N)N2)c1`, the activation factor was found to be 1.5 and the activity change, negative = activation is -50.5% (inactive).
Turning to `C=CCc1cc(Cl)ccc1OC(=O)Nc1cccc(Cl)c1`, the activation factor is 2.05 and the activity change, negative = activation was -105% (active).
`COc1ccc(CNC(=O)C(C)n2ccc3cc(S(=O)(=O)N4CCCCCC4)ccc32)cc1` (stereo not drawn): the activation factor stood at 1.91 and the activity change, negative = activation was -90.9% (inactive).
Taken in the same sequence, the figures for `C#CCOCCOCCOCCNc1nc(N2CCN(C(=O)CCCCCCCCCCNC(=O)[C@@H](CCSC)n3cc(CCO)nn3)CC2)nc(N2CCN(C(=O)CCCCCCCCCCNC(=O)[C@H]([C@@H](C)CC)n3cc(CCCCN=C(N)N)nn3)CC2)n1` were 22.1 and -2110% (active).
`COc1ccc(-c2cc(C(=O)Nc3cc(C)nn3-c3ccccc3)no2)cc1`: the activation factor came out at 0.921 and the activity change, negative = activation is 7.9% (inactive).
For the molecule `COC(=O)c1ccccc1NC(=O)CN(CCc1ccccc1)S(C)(=O)=O`, the activation factor worked out at 1.04 and the activity change, negative = activation is -3.75% (inactive).
For `O=C(Nc1cccc(Cl)c1)Nc1ccc2c(c1)OCO2`, in that order: 2.46 and -146% (active).
